Measurements published in PubChem BioAssay (Tox21).
Several values for one entry are separate records, joined by “and”; a condition that tells them apart may be missing. Identical values can stand only once. Results filed as inconclusive are left out. Activity calls are given as the source filed them. Unless noted, calls come from the whole dose curve; as a rule, active = well fitted curve in the direction sought with a large enough effect in the repeat runs; inconclusive = weak or mixed curves; inactive = no such curve, though single readings can be large; an effect the other way counts as inactive or inconclusive.

Experiments:
[1] = qHTS assay to identify small molecule agonists of the vitamin D receptor (VDR) signaling pathway - cell viability counter screen (AID 743224); conditions: VDR-bla HEK293T viability, CellTiter-Glo luminescence, 16 h; series mostly up to 62.6 µM; note: nearly all actives have a fitted effect of over 50% in size; note: potency is the fitted concentration of half-maximal effect
Summary of the method: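 Counter screen for cytotoxicity: VDR-bla cells at 2,000 cells/well, 16 h compound exposure, then CellTiter-Glo luminescence after the beta-lactamase measurement.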

[2] = qHTS assay to identify small molecule agonists of the endoplasmic reticulum stress response signaling pathway - cell viability counter screen (AID 1159517; calls by dose curve; note: nearly all actives have a fitted effect of over 50% in size; note: potency is the fitted concentration of half-maximal effect); conditions: ESRE-bla HeLa viability, CellTiter-Glo luminescence, 5 h; series mostly up to 61 µM
Summary of the method: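 After overnight attachment, ESRE-bla HeLa cells were treated with Tox21 library compounds for 5 hr. CellTiter-Glo luminescence, read 30 min post-addition at room temperature, reported viability.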

[3] = qHTS assay to identify small molecule antagonists of the retinoid-related orphan receptor gamma (ROR-gamma) signaling pathway - cell viability counter screen (AID 1159520); conditions: Tet-on RORgamma CHO cells viability, ATP luminescence, 16 h; series mostly up to 92.4 µM; note: nearly all actives have a fitted effect of over 50% in size; note: potency is the fitted concentration of half-maximal effect
Summary of the method: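 Cytotoxicity was read from cellular ATP (CellTiter-Glo luminescence) after 16 hr at 37 C with 1 uM doxycycline induction. The inducer was added 2 hr after compound transfer to Tet-on ROR gamma CHO cells.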

[4] = biological target: Nuclear receptor ROR-gamma (Homo sapiens) (UniProt P51449); test: qHTS assay to identify small molecule antagonists of the retinoid-related orphan receptor gamma (ROR-gamma) signaling pathway (AID 1159521; note: nearly all actives have a fitted effect of over 50% in size; note: potency is the fitted concentration of half-maximal effect); conditions: Tet-on RORgamma CHO cells, RORE-luciferase, 16 h; series mostly up to 92.4 µM
Summary of the method: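 CHO cells expressing RORγ under a TET-on promoter, luciferase under RORE control. Dox 1 uM final, 16 h; compounds added 2 h prior. Luminescence decrease measured.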

[5] = qHTS assay to identify small molecule agonists of the AP-1 signaling pathway - cell viability counter screen (AID 1159525; calls by dose curve; note: nearly all actives have a fitted effect of over 55% in size; note: potency is the fitted concentration of half-maximal effect); conditions: ME-180 AP-1-bla cells viability, ATP luminescence, 5 h; series mostly up to 76.8 µM
Summary of the method: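 Intracellular ATP by Cell Titer Glo luminescence (30 min, RT) in the same ME-180 AP-1-bla wells after the 5 h compound exposure at 37 °C. Normalised to tetra n-octyl ammonium bromide and DMSO controls.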

[6] = qHTS assay to identify small molecule antagonists of the vitamin D receptor (VDR) signaling pathway - cell viability counter screen (AID 743225); conditions: VDR-bla HEK293T viability, CellTiter-Glo luminescence, 16 h; series mostly up to 61 µM; note: nearly all actives have a fitted effect of over 50% in size; note: potency is the fitted concentration of half-maximal effect; for viability change, negative = cytotoxic: % is set by controls: 0 for no effect and ±100 for the full control effect
Summary of the method: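 Luminescent cell viability (CellTiter-Glo) in VDR-bla HEK 293T cells after 16 h compound exposure at 37C in the presence of 3 nM final 1-alpha,25-dihydroxy vitamin D3.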

[7] = qHTS assay to identify small molecule agonists of the RXR signaling pathway - cell viability counter screen (AID 1159529); conditions: RXR-alpha-bla HEK293T viability, CellTiter-Glo, 16 h; series mostly up to 76.8 µM; note: nearly all actives have a fitted effect of over 50% in size; note: potency is the fitted concentration of half-maximal effect
Summary of the method: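 Same-well viability check after the LiveBLAzer FRET read: CellTiter-Glo added, luminescence measured after 30 min at room temperature. Reporter HEK 293T cells had been treated with compounds for 16 hr following a 5 hr preincubation.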

[8] = biological target: Retinoic acid receptor RXR-alpha (Homo sapiens) (UniProt P19793); test: qHTS assay to identify small molecule agonists of the RXR signaling pathway (AID 1159527; calls by dose curve; note: % is set by controls: 0 for no effect and ±100 for the full control effect; nearly all actives have a fitted effect of over 35% in size); conditions: HEK293T RXRa-UAS-bla, beta-lactamase ratio, 16 h; series mostly up to 76.8 µM
Chain of Retinoic acid receptor RXR-alpha (Homo sapiens) (P19793 whole entry, looked up): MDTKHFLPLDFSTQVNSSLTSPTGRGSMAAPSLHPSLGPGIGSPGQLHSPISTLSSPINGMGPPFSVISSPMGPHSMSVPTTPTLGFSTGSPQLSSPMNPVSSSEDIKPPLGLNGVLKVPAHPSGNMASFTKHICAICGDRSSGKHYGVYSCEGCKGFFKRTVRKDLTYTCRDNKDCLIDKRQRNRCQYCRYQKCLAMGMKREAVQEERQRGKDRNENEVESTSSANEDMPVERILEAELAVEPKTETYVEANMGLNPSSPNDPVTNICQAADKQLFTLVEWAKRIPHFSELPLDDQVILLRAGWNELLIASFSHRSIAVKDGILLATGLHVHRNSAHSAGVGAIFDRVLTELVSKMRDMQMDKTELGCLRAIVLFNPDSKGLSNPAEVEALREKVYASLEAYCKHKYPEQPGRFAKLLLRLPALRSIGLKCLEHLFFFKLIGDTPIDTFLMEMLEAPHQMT
Summary of the method: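 Beta-lactamase reporter assay, agonist format. Engineered HEK 293T line, charcoal-stripped FBS at 2%, overnight (16 hr) exposure, fluorescence at 460 and 530 nm after 405 nm excitation.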

[9] = qHTS assay to identify small molecule agonists of the AP-1 signaling pathway (AID 1159526; calls by dose curve; note: % is set by controls: 0 for no effect and ±100 for the full control effect); conditions: ME-180 (cervical carcinoma) AP-1-bla reporter, beta-lactamase FRET ratio, 5 h; series mostly up to 76.8 µM

Brc1ccccc1-c1ccccc1
active: Potency [2] 41.3 µM
inactive: Potency [1] | Potency [3] | Potency [4] | Potency [5]

CO[C@H]1C=CO[C@@]2(C)Oc3c(C)c(O)c4c(O)c(cc(O)c4c3C2=O)NC(=O)/C(C)=C\C=C/[C@H](C)[C@H](O)[C@@H](C)[C@@H](O)[C@@H](C)[C@H](OC(C)=O)[C@@H]1C
inactive: Potency [1] | Potency [6] | Potency [2] | Potency [3]
active: Potency [4] 43.6 µM | Potency [5] 49.3 µM | Potency [7] 12.4 µM

O=Nc1ccc(NO)cc1
inactive: Potency [6] | Potency [2] | Potency [5] | Potency [8] | Potency [7]

CCCCCCC(C)OC(=O)COc1nc(F)c(Cl)c(N)c1Cl (centres undefined)
active: Potency [1] 43.6 µM | Potency [6] 49 µM | Potency [2] 54.9 µM | Potency [5] 49 µM | Potency [7] 34.7 µM

Nc1cc(Cl)c([N+](=O)[O-])cc1O
inactive: Potency [6] | Potency [2] | Potency [4] | Potency [5] | Potency [8] | Potency [7]

CC(=O)Nc1ccc(O)cc1
inactive: Potency [1] | Potency [2] | Potency [3] | Potency [5] | Potency [7]

CC(C)c1cccc(C(C)C)c1N1C(=O)c2ccc(O)cc2C1=O
inactive: Potency [2]
active: Potency [1] 43.6 µM | Potency [3] 27.3 µM

CCCSS/C(CCO)=C(\C)N(C=O)Cc1cnc(C)nc1N
inactive: Potency [1] | Potency [2] | Potency [4] | Potency [9]

CN1[C@@H]2CC[C@H]1CC(OC(=O)C(CO)c1ccccc1)C2 (some centres undefined)
inactive: Potency [2] | Potency [3] | Potency [5] | Potency [9] | Potency [8]
active: Potency [7] 48.9 µM

NC(=O)c1nc(-c2cccc(-c3cc(F)ccc3OCC(F)(F)C(F)(F)F)c2)n[nH]1
active: Potency [1] 43.6 µM | Potency [2] 61.6 µM | Potency [4] 34.4 µM
inactive: Potency [8]

Cc1ccc(-n2[nH]c(C)c(N=Nc3cccc(-c4cccc(C(=O)O)c4)c3O)c2=O)cc1C
active: Potency [5] 26.8 µM
inactive: Potency [2] | Potency [8]

CCCCC(CC)COC(=O)c1ccc(O)cc1 (centres undefined)
active: Potency [1] 21.8 µM and 49 µM | Potency [6] 15.4 µM and 38.9 µM | Potency [2] 49 µM | Potency [5] 24.5 µM and 49 µM | Potency [7] 38.8 µM and 49 µM

CCCCCCCCCCCCCOP(=O)(O)O
active: Potency [2] 30.9 µM
inactive: Potency [1] | Potency [3] | Potency [5] | Potency [7]

Cc1cc(Nc2ccc(O)cc2)ccc1N
inactive: Potency [1] | Potency [6] | Potency [2] | Potency [5] | Potency [8]

CCCOc1sc(C(=O)N2CCC(c3cc(CN)ccc3F)CC2)c(C)c1Br
active: Potency [1] 35.7 µM | Potency [6] 35.7 µM | Potency [2] 44.9 µM | Potency [4] 28.1 µM | Potency [5] 44.9 µM | Potency [7] 17.9 µM

CC(C)(c1cc(Br)c(O)c(Br)c1)c1cc(Br)c(O)c(Br)c1
active: Potency [2] 48.8 µM and 15.5 µM | Potency [3] 60.9 µM | Potency [5] 48.8 µM and 48.9 µM | Potency [7] 54.8 µM and 48.9 µM and 46.3 µM
inactive: Potency [8]

Oc1c(Br)cc(Br)c2cccnc12
inactive: Potency [2] | Potency [5]
active: Potency [7] 1.51 µM

S=C(SSSSSSC(=S)N1CCCCC1)N1CCCCC1
active: Potency [1] 0.271 µM | Potency [4] 0.239 µM | Potency [7] 0.606 µM
inactive: Potency [2] | viability change, negative = cytotoxic [5] 2.16% [at 15.8 µM]

CN(C)CCCN1c2ccccc2CCc2ccccc21
inactive: Potency [1] | Potency [6] | Potency [2] | Potency [3] | Potency [5] | Potency [7]

Oc1ccc(-c2ccccc2)c(Cl)c1
inactive: Potency [2] | Potency [4] | Potency [8]

C[n+]1c2cc(N)ccc2cc2ccc(N)cc21 (tested in a mixture with another compound)
inactive: Potency [2] | Potency [5]

Clc1ccccc1CN1CCc2sccc2C1
inactive: Potency [1] | Potency [2] | Potency [3] | Potency [7]

CCOC(=O)[C@@](C)(N)Cc1ccc(O)c(O)c1
inactive: Potency [1] | Potency [2] | Potency [3] | Potency [9] | Potency [7]

Clc1ccc(C(Cn2ccnc2)OCc2ccsc2Cl)c(Cl)c1 (centres undefined)
active: Potency [4] 23.7 µM
inactive: Potency [1] | Potency [2]

Clc1ccc(C(Cn2ccnc2)OCc2c(Cl)cccc2Cl)c(Cl)c1 (centres undefined)
inactive: Potency [2]
active: Potency [1] 33.5 µM | Potency [4] 13.3 µM | Potency [7] 26.8 µM

Cc1c(C)n(Cc2ccccc2)c2ccc(C(=O)OCCN(C)C)cc12
inactive: Potency [2] | Potency [5]

Cc1occc1SSc1ccoc1C
inactive: Potency [6] | Potency [2] | Potency [4] | Potency [5] | Potency [7]

CC(C)(C)c1cc(/C=C2\SC(=N)NC2=O)cc(C(C)(C)C)c1O
inactive: Potency [5]
active: Potency [6] 43.6 µM | Potency [2] 54.9 µM
